Experimental data from PubChem BioAssay (NCI).
This is part of a sample that, as a whole, favours compounds with a hit. Of some 79,000 tested, about 15% had one in any assay. Values without a mark were called inactive. Active and inactive are the calls of the source. No stated cut-off is given here; in the data, active means growth inhibition above about 70%; inactive means the rest.

Tests used:
[1] = NCI Yeast Anticancer Drug Screen. Data for the rad50 strain (AID 155);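 further: 0% = growth of vehicle-only cultures of the same strain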; details: S. cerevisiae rad50 strain growth inhibition, stronger effect = higher value
Summary of the method: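 Compounds were tested on a yeast strain with an engineered DNA damage repair alteration; the reported value is growth inhibition normalised to vehicle treatment.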

[2] = NCI Yeast Anticancer Drug Screen. Data for the mec2-1 strain (AID 157); details: S. cerevisiae mec2-1 strain, stronger effect = higher value
Summary of the method: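 Using mec2-1 yeast: add compound, measure growth, express inhibition versus vehicle-treated cultures.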

[3] = NCI Yeast Anticancer Drug Screen. Data for the sgs1 mgt1 strain (AID 161);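 further: 0% = growth of cultures given vehicle only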; details: S. cerevisiae sgs1 mgt1 strain, stronger effect = higher value
Summary of the method: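 Compounds are added to genetically altered yeast, and growth is compared with cultures given vehicle alone to give percent inhibition.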

[4] = NCI Yeast Anticancer Drug Screen. Data for the mlh1 rad18 strain (AID 175); details: S. cerevisiae mlh1 rad18 strain growth inhibition, stronger effect = higher value
Summary of the method: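 Steps: expose repair-defective yeast to compound; measure growth; express inhibition against vehicle-treated controls.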

[5] = NCI Yeast Anticancer Drug Screen. Data for the cln2 rad14 strain (AID 165);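 further: 0% = growth equal to vehicle treated cultures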; details: S. cerevisiae cln2 rad14 strain, stronger effect = higher value
Summary of the method: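 Yeast strain cln2 rad14, bearing defects in cell cycle control and DNA repair, serves as the test system; values reflect growth inhibition compared with vehicle.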

[6] = NCI Yeast Anticancer Drug Screen. Data for the bub3 strain (AID 167); details: S. cerevisiae bub3 mutant strain, stronger effect = higher value
Summary of the method: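 Growth of a checkpoint-deficient yeast mutant is measured after compound exposure. Values represent inhibition relative to vehicle.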

[7] = at 5.0 µM (retest, dose inferred, filed as 0.5)
[8] = at 50.0 µM (retest, dose inferred, filed as 5.0)

Cc1cc(I)nc2ccccc12
growth inhibition [1, 7]: 0% | growth inhibition [1, 8]: 15% | growth inhibition ([1]; at 50.0 µM): 68.4% | growth inhibition [2, 7]: -1% | growth inhibition [2, 8]: 1% | growth inhibition ([2]; at 50.0 µM): 21.2% | growth inhibition [3, 7]: -3% | growth inhibition [3, 8]: 8% | growth inhibition ([3]; at 50.0 µM): 59% | growth inhibition [4, 7]: -2% | growth inhibition [4, 8]: -12% | growth inhibition ([4]; at 50.0 µM): 48.7%

O=C1C=CC(O)=CC1=P(c1ccccc1)(c1ccccc1)c1ccccc1
growth inhibition [1, 7]: 2% | growth inhibition [1, 8]: 11% | growth inhibition ([1]; at 50.0 µM): 48.1% | growth inhibition [2, 7]: -1% | growth inhibition [2, 8]: 6% | growth inhibition ([2]; at 50.0 µM): -8.55% | growth inhibition [3, 7]: -1% | growth inhibition [3, 8]: 2% | growth inhibition ([3]; at 50.0 µM): 47.5% | growth inhibition [5, 7]: -2% | growth inhibition [5, 8]: -3% | growth inhibition ([5]; at 50.0 µM): 7.4% | growth inhibition [4, 7]: 3% | growth inhibition [4, 8]: 8% | growth inhibition ([4]; at 50.0 µM): 34.5%

CCC[CH2][Sn]1([CH2]CCC)[O]C2C(CO)OC(n3ccc(N)nc3=O)C2[O]1 (stereo not drawn)
growth inhibition [1, 7]: 46% | growth inhibition [1, 8]: 97% (active) | growth inhibition ([1]; at 50.0 µM): 86.8% (active) | growth inhibition [2, 7]: 48% | growth inhibition [2, 8]: 98% (active) | growth inhibition ([2]; at 50.0 µM): 89.7% (active) | growth inhibition [3, 7]: 83% (active) | growth inhibition [3, 8]: 99% (active) | growth inhibition ([3]; at 50.0 µM): 88.5% (active) | growth inhibition [5, 7]: 71% (active) | growth inhibition [5, 8]: 99% (active) | growth inhibition ([5]; at 50.0 µM): 83.6% (active) | growth inhibition [6, 7]: 89% (active) | growth inhibition [6, 8]: 99% (active) | growth inhibition ([6]; at 50.0 µM): 87.3% (active) | growth inhibition [4, 7]: 26% | growth inhibition [4, 8]: 96% (active) | growth inhibition ([4]; at 50.0 µM): 84.2% (active)

CCSc1nc2ccccc2o1
growth inhibition [1, 7]: 7% | growth inhibition [1, 8]: 0% | growth inhibition ([1]; at 50.0 µM): 54.4% | growth inhibition [2, 7]: 0% | growth inhibition [2, 8]: -1% | growth inhibition ([2]; at 50.0 µM): 39.6% | growth inhibition [3, 7]: 6% | growth inhibition [3, 8]: 2% | growth inhibition ([3]; at 50.0 µM): 9.4% | growth inhibition [6, 7]: 3% | growth inhibition [6, 8]: -2% | growth inhibition ([6]; at 50.0 µM): 42.6% | growth inhibition [4, 7]: 3% | growth inhibition [4, 8]: -3% | growth inhibition ([4]; at 50.0 µM): -15.7%

CC(/C=N/NC(N)=S)Cc1ccc(C(C)C)cc1 (stereo not drawn)
growth inhibition [1, 7]: 28% | growth inhibition [1, 8]: 82% (active) | growth inhibition ([1]; at 50.0 µM): 91.3% (active) | growth inhibition [2, 7]: 45% | growth inhibition [2, 8]: 74% (active) | growth inhibition ([2]; at 50.0 µM): 92.5% (active) | growth inhibition [3, 7]: 98% (active) | growth inhibition [3, 8]: 97% (active) | growth inhibition [5, 7]: 98% (active) | growth inhibition [5, 8]: 98% (active) | growth inhibition [6, 7]: 99% (active) | growth inhibition [6, 8]: 97% (active) | growth inhibition [4, 7]: 32% | growth inhibition [4, 8]: 74% (active) | growth inhibition ([4]; at 50.0 µM): 91.1% (active)

CCCC[n+]1c(/C=C\c2c(OC)cc(OC)cc2OC)ccc2ccccc21
growth inhibition [1, 7]: 64% | growth inhibition [1, 8]: 97% (active) | growth inhibition ([1]; at 50.0 µM): 88.8% (active) | growth inhibition [2, 7]: 61% | growth inhibition [2, 8]: 99% (active) | growth inhibition ([2]; at 50.0 µM): 90.8% (active) | growth inhibition [3, 7]: 67% | growth inhibition [3, 8]: 99% (active) | growth inhibition ([3]; at 50.0 µM): 91.7% (active) | growth inhibition [6, 7]: 86% (active) | growth inhibition [6, 8]: 98% (active) | growth inhibition ([6]; at 50.0 µM): 90.1% (active)

CCC1C[N+]2=C(c3cc(OC)c(OC)cc3CC2)c2c1cc1n2CCc2cc(OC)c(OC)cc2-1 (stereo not drawn)
growth inhibition [1, 7]: 99% (active) | growth inhibition [1, 8]: 99% (active) | growth inhibition ([1]; at 50.0 µM): 93% (active) | growth inhibition [2, 7]: 100% (active) | growth inhibition [2, 8]: 99% (active) | growth inhibition ([2]; at 50.0 µM): 94.8% (active) | growth inhibition [3, 7]: 99% (active) | growth inhibition [3, 8]: 99% (active) | growth inhibition ([3]; at 50.0 µM): 94.5% (active) | growth inhibition [5, 7]: 96% (active) | growth inhibition [5, 8]: 99% (active) | growth inhibition ([5]; at 50.0 µM): 92.8% (active) | growth inhibition [6, 7]: 99% (active) | growth inhibition [6, 8]: 99% (active) | growth inhibition ([6]; at 50.0 µM): 93.5% (active) | growth inhibition [4, 7]: 97% (active) | growth inhibition [4, 8]: 99% (active) | growth inhibition ([4]; at 50.0 µM): 93.6% (active)

CCOc1cc2c(cc1O)/C(=N\OC)C[C@@H]1[C@@H]2CC[C@]2(C)[C@@H](O)CC[C@@H]12
growth inhibition [1, 7]: 16% | growth inhibition [1, 8]: 59% | growth inhibition ([1]; at 50.0 µM): 13.9% | growth inhibition [2, 7]: 0% | growth inhibition [2, 8]: 42% | growth inhibition ([2]; at 50.0 µM): -2.45% | growth inhibition [3, 7]: 5% | growth inhibition [3, 8]: 86% (active) | growth inhibition ([3]; at 50.0 µM): 9.8% | growth inhibition [5, 7]: 23% | growth inhibition [5, 8]: 67% | growth inhibition ([5]; at 50.0 µM): 24.8% | growth inhibition [4, 7]: 16% | growth inhibition [4, 8]: 68% | growth inhibition ([4]; at 50.0 µM): 79.1% (active)

CC1(C)CCC2(C(=O)O)C(O)CC3(C)C(=CCC4C5(C)CCC(OC6OCC(O)C(O)C6OC6OCC(O)C(O)C6OC6OCC(O)C(OC7OC(CO)C(O)C(O)C7O)C6O)C(C)(C)C5CCC43C)C2C1 (stereo not drawn)
growth inhibition [1, 7]: 8% | growth inhibition [1, 8]: 99% (active) | growth inhibition ([1]; at 50.0 µM): 77.3% (active) | growth inhibition [2, 7]: 7% | growth inhibition [2, 8]: 99% (active) | growth inhibition ([2]; at 50.0 µM): 87.3% (active) | growth inhibition [3, 7]: 6% | growth inhibition [3, 8]: 99% (active) | growth inhibition ([3]; at 50.0 µM): 88% (active) | growth inhibition [5, 7]: 5% | growth inhibition [5, 8]: 99% (active) | growth inhibition ([5]; at 50.0 µM): 86.6% (active) | growth inhibition [4, 7]: 14% | growth inhibition [4, 8]: 99% (active) | growth inhibition ([4]; at 50.0 µM): -30.2%

CCCOS(=O)(=O)c1ccccc1
growth inhibition [1, 7]: 14% | growth inhibition [1, 8]: 1% | growth inhibition ([1]; at 50.0 µM): 0.7% | growth inhibition [2, 7]: 19% | growth inhibition [2, 8]: 38% | growth inhibition ([2]; at 50.0 µM): 12.3% | growth inhibition [3, 7]: -7% | growth inhibition [3, 8]: 4% | growth inhibition ([3]; at 50.0 µM): 10.1% | growth inhibition [5, 7]: 38% | growth inhibition [5, 8]: 35% | growth inhibition ([5]; at 50.0 µM): -2.2% | growth inhibition [6, 7]: 23% | growth inhibition [6, 8]: 42% | growth inhibition ([6]; at 50.0 µM): -1.4% | growth inhibition [4, 7]: 11% | growth inhibition [4, 8]: 32% | growth inhibition ([4]; at 50.0 µM): 14.3%
